# Laboratory results from PubChem BioAssay (NCATS).
# Results filed as inconclusive are left out. A call without a number means that no potency is given here. Unmarked numbers belong to inactive results. Active and inactive are the calls of the source. The call rests on the fitted dose curve; in most records, active means well fitted curve in the direction sought with a large enough effect; inconclusive means small, poorly fitted or top-dose-only effect, or another doubt; inactive means no such curve, though single readings can be large; an effect the other way counts as inactive or inconclusive.
# Experiments:
# [1] = Quantitative highthroughput screen to assess conditional lethalithy of NOMO1 cells grown in RPMI1640 with untreated serum (RPMI+s) (AID 1963876); conditions: NOMO1 AML cells in RPMI+serum, CellTiter-Glo viability, 48 h; series mostly up to 45.8 µM; further: nearly all actives have a fitted effect of over 35% in size; further: potency means the concentration at half of the fitted maximal effect
# Method in brief: (§1)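 Each medium arm—HPLM with 10% dialyzed FBS, or RPMI1640 with 5 mM glucose and 10% untreated or dialyzed FBS—was screened against an 11-point, 3-fold compound titration for 48 h at 37 °C, with CellTiter-Glo luminescence as endpoint.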
# [2] = Quantitative highthroughput screen to assess conditional lethalithy of NOMO1 cells grown in RPMI1640 with dialyzed fetal bovine serum (RPMI+ds) (AID 1963877); conditions: NOMO1 in RPMI+dialyzed FBS viability, ATP luminescence, 48 h; series mostly up to 45.8 µM; further: nearly all actives have a fitted effect of over 30% in size; further: potency means the concentration at half of the fitted maximal effect
# Method in brief: as §1
# [3] = Quantitative highthroughput screen to assess conditional lethalithy of NOMO1 cells grown in Human Plasma-Like Medium with dialyzed fetal bovine serum (HPLM+ds) (AID 1963878); conditions: NOMO1 AML cells in HPLM+ds, CellTiter-Glo viability, 48 h; series mostly up to 45.8 µM; further: nearly all actives have a fitted effect of over 35% in size; further: potency means the concentration at half of the fitted maximal effect
# Method in brief: as §1
# [4] = Quantitative highthroughput screen to assess conditional lethalithy of P12 Ichikawa cells grown in Human Plasma-Like Medium with dialyzed fetal bovine serum (HPLM+ds) (AID 1963879); conditions: ATP luminescence, 48 h; Potency: viability; series mostly up to 45.8 µM; further: nearly all actives have a fitted effect of over 35% in size; further: potency means the concentration at half of the fitted maximal effect
# Method in brief: as §1
# [5] = Quantitative highthroughput screen to assess conditional lethalithy of P12 Ichikawa cells grown in RPMI1640 with dialyzed fetal bovine serum (RPMI+ds) (AID 1963880); conditions: ATP luminescence, 48 h; Potency: P12-Ichikawa viability; series mostly up to 45.8 µM; further: nearly all actives have a fitted effect of over 35% in size; further: potency means the concentration at half of the fitted maximal effect
# Method in brief: as §1
# [6] = Quantitative highthroughput screen to assess conditional lethalithy of P12 Ichikawa cells grown in RPMI1640 with untreated serum (RPMI+s) (AID 1963881); conditions: ATP luminescence, 48 h; Potency: viability; series mostly up to 45.8 µM; further: nearly all actives have a fitted effect of over 35% in size; further: potency means the concentration at half of the fitted maximal effect
# Method in brief: as §1
# [7] = Quantitative highthroughput screen to assess conditional lethalithy of SEM cells grown in Human Plasma-Like Medium with dialyzed fetal bovine serum (HPLM+ds) (AID 1963882); conditions: SEM B-ALL cells in HPLM+ds, CellTiter-Glo viability, 48 h; series mostly up to 45.8 µM; further: nearly all actives have a fitted effect of over 35% in size; further: potency means the concentration at half of the fitted maximal effect
# Method in brief: as §1
# [8] = Quantitative highthroughput screen to assess conditional lethalithy of SEM cells grown in RPMI1640 with dialyzed fetal bovine serum (RPMI+ds) (AID 1963884); conditions: SEM B-ALL cells, RPMI+dialyzed FBS, CellTiter-Glo viability, 48 h; series mostly up to 45.8 µM; further: nearly all actives have a fitted effect of over 35% in size; further: potency means the concentration at half of the fitted maximal effect
# Method in brief: as §1
# [9] = Quantitative highthroughput screen to assess conditional lethalithy of SEM cells grown in RPMI1640 with unreated serum (RPMI+s) (AID 1963883); conditions: SEM B-ALL cells, CellTiter-Glo viability, 48 h; series mostly up to 45.8 µM; further: nearly all actives have a fitted effect of over 35% in size; further: potency means the concentration at half of the fitted maximal effect
# Method in brief: as §1
# [10] = Cellular viability qHTS for adrenocortical cancer (ACC) cell line SW-13 (AID 1963989); conditions: SW-13 ACC cells viability, CellTiter-Glo, 48 h; activity (max response): hits give low values; further: nearly all actives have a fitted effect of over 65% in size; further: potency means the concentration at half of the fitted maximal effect;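 on activity (max response): cells grown in serum-free medium with ITS supplement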
# Method in brief: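 Here, serum-free SW-13 cultures were dosed up to 46 uM. Following 48 h, ATP-dependent luminescence (CellTiter-Glo) reported viable cells, and logistic modeling produced IC50 values.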
# [11] = Cellular viability qHTS for adrenocortical cancer (ACC) cell line NCI-H295R (AID 1963990); conditions: CellTiter-Glo ATP luminescence, 48 h; series mostly up to 46.1 µM; further: nearly all actives have a fitted effect of over 60% in size
# Method in brief: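 Viability of NCI-H295R after 48 h of treatment (final up to 46 uM) measured through cellular ATP luminescence.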
SMILES,Potency [1],Potency [2],Potency [3],Potency [4],Potency [5],Potency [6],Potency [7],Potency [8],Potency [9],activity (max response) [10],Potency [11],Potency [10]
CC=CC(=O)N(CC)c1ccccc1C,inactive,inactive,inactive,inactive,inactive,inactive,inactive,inactive,–,–,–,–
CN(C)CCN(Cc1ccc(Cl)cc1)c1ccccn1,inactive,inactive,inactive,inactive,inactive,inactive,inactive,inactive,inactive,-3.95%,inactive,–
N#CC(c1ccnc(NCCc2cccnc2)n1)c1nc2ccccc2s1 (centres undefined),inactive,inactive,inactive,inactive,inactive,inactive,inactive,inactive,inactive,–,–,25100 nM (active)
C[C@H](O)[C@@H]1C(=O)N2C(C(=O)O)=C(S[C@@H]3CN[C@H](CNS(N)(=O)=O)C3)[C@@H](C)[C@@H]12,inactive,inactive,inactive,inactive,inactive,inactive,inactive,–,inactive,8.99%,inactive,–
COC(=O)C[C@](O)(CCCC(C)(C)O)C(=O)O[C@@H]1C(OC)=C[C@]23CCCN2CCc2cc4c(cc2[C@H]13)OCO4,inactive,inactive,inactive,inactive,inactive,inactive,inactive,–,inactive,-15.2%,inactive,–
Cc1[nH]c2ccccc2c1CCNCc1ccc(C=CC(=O)NO)cc1,743 nM (active),743 nM (active),526 nM (active),590 nM (active),662 nM (active),469 nM (active),209 nM (active),264 nM (active),264 nM (active),–,–,–
O=C(NC1CCOCC1)c1ccc(-c2cc(-c3cn[nH]c3-c3ccccn3)ccn2)cc1,inactive,inactive,inactive,inactive,inactive,inactive,inactive,inactive,inactive,6.28%,inactive,–
